From PubChem
BAZ2B inh: BAZ2B (human) inhibition; Q9UIF8; AlphaScreen BAZ2B-H3K14Ac peptide displacement; Potency, µM (titrated, usually from 114 µM), without a hit: top-dose activity change, negative = inhibition, usual class: inhibitors; actives 4.4% (n = 360,000); further: on the % scale 0 is the no-effect control and ±100 the full control effect; nearly all actives have a fitted effect of over 60% in size
Target sequence (Q9UIF8 whole entry, looked up): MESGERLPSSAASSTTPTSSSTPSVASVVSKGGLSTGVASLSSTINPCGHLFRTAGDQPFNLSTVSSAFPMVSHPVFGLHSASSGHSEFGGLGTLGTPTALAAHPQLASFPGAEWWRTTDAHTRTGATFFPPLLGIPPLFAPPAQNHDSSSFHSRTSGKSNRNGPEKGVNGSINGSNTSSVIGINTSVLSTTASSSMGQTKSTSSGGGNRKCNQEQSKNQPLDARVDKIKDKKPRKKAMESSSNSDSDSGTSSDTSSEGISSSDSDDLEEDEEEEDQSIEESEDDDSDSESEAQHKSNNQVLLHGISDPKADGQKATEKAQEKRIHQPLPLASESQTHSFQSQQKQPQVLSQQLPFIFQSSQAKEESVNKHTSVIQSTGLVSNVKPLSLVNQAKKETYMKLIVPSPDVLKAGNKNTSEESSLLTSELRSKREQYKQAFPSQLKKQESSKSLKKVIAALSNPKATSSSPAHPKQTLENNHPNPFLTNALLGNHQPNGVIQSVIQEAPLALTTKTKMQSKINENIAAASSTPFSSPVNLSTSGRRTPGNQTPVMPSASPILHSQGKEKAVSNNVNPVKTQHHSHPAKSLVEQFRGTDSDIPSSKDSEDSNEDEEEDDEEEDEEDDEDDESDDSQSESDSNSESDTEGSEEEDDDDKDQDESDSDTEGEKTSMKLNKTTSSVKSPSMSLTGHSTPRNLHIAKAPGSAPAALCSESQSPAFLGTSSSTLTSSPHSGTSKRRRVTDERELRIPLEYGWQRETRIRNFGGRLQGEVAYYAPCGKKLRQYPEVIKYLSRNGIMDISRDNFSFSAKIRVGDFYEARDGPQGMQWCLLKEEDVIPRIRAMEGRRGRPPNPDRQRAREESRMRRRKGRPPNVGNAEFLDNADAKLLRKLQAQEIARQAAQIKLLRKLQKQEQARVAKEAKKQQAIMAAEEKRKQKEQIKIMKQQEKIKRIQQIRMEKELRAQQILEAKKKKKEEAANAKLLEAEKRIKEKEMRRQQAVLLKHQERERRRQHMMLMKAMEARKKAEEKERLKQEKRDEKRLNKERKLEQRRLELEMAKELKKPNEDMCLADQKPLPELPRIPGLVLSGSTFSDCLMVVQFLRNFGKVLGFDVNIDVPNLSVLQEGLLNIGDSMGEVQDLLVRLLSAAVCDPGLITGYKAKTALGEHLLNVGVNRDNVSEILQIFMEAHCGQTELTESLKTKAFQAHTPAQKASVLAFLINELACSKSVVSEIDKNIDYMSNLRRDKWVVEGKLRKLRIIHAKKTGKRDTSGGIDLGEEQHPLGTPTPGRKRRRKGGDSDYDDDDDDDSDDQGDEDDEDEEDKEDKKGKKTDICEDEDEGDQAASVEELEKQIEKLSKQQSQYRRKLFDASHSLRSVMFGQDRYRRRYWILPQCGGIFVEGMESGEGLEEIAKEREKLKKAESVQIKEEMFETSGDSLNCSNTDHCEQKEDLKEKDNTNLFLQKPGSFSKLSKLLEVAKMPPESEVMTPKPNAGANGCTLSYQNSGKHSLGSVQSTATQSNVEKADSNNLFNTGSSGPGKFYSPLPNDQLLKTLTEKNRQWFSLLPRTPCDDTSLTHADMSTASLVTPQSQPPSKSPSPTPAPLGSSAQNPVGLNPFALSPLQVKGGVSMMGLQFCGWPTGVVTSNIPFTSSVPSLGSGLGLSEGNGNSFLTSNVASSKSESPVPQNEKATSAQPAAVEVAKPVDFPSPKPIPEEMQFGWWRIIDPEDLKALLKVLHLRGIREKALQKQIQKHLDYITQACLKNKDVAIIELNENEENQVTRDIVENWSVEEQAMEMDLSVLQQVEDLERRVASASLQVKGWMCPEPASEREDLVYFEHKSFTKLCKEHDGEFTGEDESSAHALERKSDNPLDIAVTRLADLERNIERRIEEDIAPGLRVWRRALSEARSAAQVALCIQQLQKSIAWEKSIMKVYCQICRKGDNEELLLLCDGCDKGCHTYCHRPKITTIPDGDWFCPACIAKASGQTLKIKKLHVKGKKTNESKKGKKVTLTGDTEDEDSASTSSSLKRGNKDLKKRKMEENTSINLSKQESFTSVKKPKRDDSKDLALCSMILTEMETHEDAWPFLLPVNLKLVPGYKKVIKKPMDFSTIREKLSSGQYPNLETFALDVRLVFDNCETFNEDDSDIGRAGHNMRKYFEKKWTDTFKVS
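BAZ2B 50 nM plus b-H3(5-23)K14Ac 50 nM, PBS pH 7.4/0.01% Tween-20, 30 min RT; compound added (max 110 uM), 30 min RT; streptavidin donor/Ni-chelate acceptor beads 10 ug/mL final, 20 min dark; AlphaScreen read.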
HP1b chromo inh: HP1-beta chromodomain-methylated histone interaction inhibition | P83916 | AlphaScreen HP1-beta / biotin-H3K9me3 peptide binding | Potency, µM (doses to about 114 µM), inactives show at the top dose activity change, negative = inhibition, hits mostly inhibitors | actives 0.56% (n = 390,000); further: nearly all actives have a fitted effect of over 70% in size
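HP1-beta protein (50 nM final) preincubated 30 min at room temperature with biotinylated H3(1-18)K9me3 peptide (50 nM) in PBS pH 7.4, 0.01% Tween-20, then compound added for 30 min. AlphaScreen streptavidin donor/nickel chelate acceptor beads (10 ug/mL final), 30 min dark, luminescence read.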
L3MBTL1 block: blocks human L3MBTL1. AlphaScreen L3MBTL1–H3K9me1 peptide binding. Potency, µM (top dose mostly 57.1 µM), without a hit: at the top dose activity, negative = inhibition, usual class: inhibitors. actives 0.66% (n = 230,000); further: on the % scale 0 is the no-effect control and ±100 the full control effect; nearly all actives have a fitted effect of over 60% in size
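First, the protein-peptide complex forms for 30 min at room temperature (L3MBTL1 50 nM, biotinylated H3K9me1 peptide 75 nM). Next, compounds are pin-transferred and incubated 30 min. Finally, AlphaScreen beads are added and read after 30 min.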
JMJD2A Tudor inh: blocks the human JMJD2A Tudor domain; O75164; AlphaScreen JMJD2A-Tudor / H3K4me3 peptide binding; Potency, µM (highest dose often 114 µM), for inactives: top-dose activity change, negative = inhibition, actives largely listed as inhibitors; actives 4.4% (n = 390,000); AID 504339; further: on the % scale 0 is the no-effect control and ±100 the full control effect; nearly all actives have a fitted effect of over 50% in size
G9a inh: inhibitors of human histone lysine methyltransferase G9a; G9a H3K9 monomethylation, AlphaScreen, 2 h; Potency, µM (top dose mostly 102 µM), for inactives: top-dose activity, negative = inhibition, hits mostly inhibitors; actives 8.8% (n = 350,000); AID 504332; further: on the % scale 0 is the no-effect control and ±100 the full control effect; nearly all actives have a fitted effect of over 75% in size
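Quantitative HTS format: methyltransferase activity on a biotin-tagged H3K9 peptide is measured by AlphaScreen, using a rabbit anti-monomethyl-H3K9 antibody with streptavidin donor and anti-IgG acceptor beads. Final levels are 20 nM enzyme, 500 nM peptide, 20 uM SAM; 2 h RT.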
* hit, by the source's call; u = inconclusive; x = no result shown; ! = not confirmed by another sample; [ ] = another dose, or the depositor's remark. In the library only some 11% were active in any assay of this set; here they are far more common. The call rests on the fitted dose curve; in most records, active means well fitted inhibition curve with a large enough effect; inconclusive means small, poorly fitted or top-dose-only effect; inactive means no such curve, though single readings can be large or run the other way. Potency means the concentration at half of the fitted maximal effect.

SMILES	BAZ2B inh	HP1b chromo inh	L3MBTL1 block	JMJD2A Tudor inh	G9a inh
O=S(=O)(Nc1ccc(F)cc1F)c1ccc(-n2cccn2)cc1	-7%	26%	x	1%	-30%[59 µM]
C/C=C\C=C/C(=O)Nc1cccc(C2=NOC3(C2)C[C@@H](C(N)=O)N(C(=O)/C=C/CC)C3)c1 (stereo partly specified)	-17%	u	x	u	u
COc1ccc(N2CCN(C(CNC(=O)C(=O)NCCc3ccccc3)c3cccnc3)CC2)cc1 (stereo unspecified)	-2%	39%	x	-18%	-6%[59 µM]
CCCN1C(=O)c2ccccc2NC1c1ccc(OC)c(COc2cccc(OC)c2)c1 (stereo unspecified)	x	17%[57 µM]	x	-18%[57.1 µM]	x
CCC(C(=O)NC1CCCC1)N(C(=O)Cn1nnc(-c2ccc(C)o2)n1)c1ccc(OC)cc1 (stereo unspecified)	3%	11%	x	-11%	6%
O=C(NCCO)Nc1ccc2nsnc2c1	-3%	27%	u	-3%	-1%
CCOc1ccc(NC(=O)CN(C)C(=O)c2cc(C)on2)cc1OCC	2%	17%	6%	-10%	u
Cc1cc(S(=O)(=O)NC2CCCCC2)ccc1OCC(=O)NCc1ccccn1	-27%	21%	-6%	28µM*	10%[59 µM]
CC(C)OCCCNc1ncc2c(n1)CC(c1cccs1)CC2=O (stereo unspecified)	-11%	24%	-2%	-8%	u
O=C(CN1CCOCC1)Nc1nc2ccc(Br)cc2s1	-5%	38%	x	1%	50µM*
CCCOc1ccc(/C=C2/C(=O)ON=C2C)cc1OCC	-8%	26%	x	-8%	45µM*
COC(=O)c1ccccc1NC(=O)Cn1cc(S(=O)(=O)Cc2ccccc2F)c2ccccc21	u	15%	x	-21%	-25%[59 µM]
CC1CN(c2nnc(NC(=O)c3ccccc3)s2)CC(C)O1 (stereo unspecified)	-11%	25%	-20%	-20%	56µM*
Cc1cc2nc3ccc(=[N+](C)C)cc-3sc2cc1N	35µM*	30%	-38%	u	x
COc1ccc(NS(=O)(=O)c2ccc(NC(=O)c3ccc(Br)cc3)cc2)nn1	-14%	23%	0%	-15%	1%
CC(Oc1cccc(Cl)c1)C(=O)Nc1ccncc1 (stereo unspecified)	-13%	26%	46%	-13%	x
CCCCCC(=O)NNC(=S)NC(=O)c1cccc([N+](=O)[O-])c1	-33%	-18%	-4%	35µM*	7.9µM*
O=C(NCc1ccc(F)cc1)C(=O)NCC(c1ccco1)S(=O)(=O)c1cccs1 (stereo unspecified)	-8%	46%	x	-1%	-27%[59 µM]
CCC(CO)Oc1cc(NCc2ccc(Cl)cc2)c2ncn(C(C)C)c2c1 (stereo unspecified)	x	-21%	-16%	50µM*	x
Cc1ccc(C2CC2C(=O)NNC(=S)Nc2cccc(Cl)c2)cc1 (stereo unspecified)	-28%	-34%	26%[11.4 µM]	-34%	u
Cc1cc(Br)ccc1SCC(=O)OCC(=O)N1CCN(C(=O)c2ccco2)CC1	u	10%	-28%	-29%	45µM*
COc1ccc(CNC(=O)Nc2ccc(C)c(C)c2)cc1	-23%	29%	43%[11.4 µM]	-7%	13%
O=C(O)c1c(Cl)nc2ccccn12	x	44%	3%	3%	u
Cc1cccc(-c2n[nH]c(=S)n2/N=C/c2cccs2)c1	-26%	9%	-19%	22µM*	0.71µM*
Cc1ccc(Cl)cc1NS(=O)(=O)c1ccc(N2CCCCS2(=O)=O)cc1	-1%	6%	x	-13%	25%[59 µM]
SMILES	BAZ2B inh	HP1b chromo inh	L3MBTL1 block	JMJD2A Tudor inh	G9a inh
Cc1ccc(-c2cc(C(=O)Nc3ccccc3C)c3ccccc3n2)o1	-4%	-23%	u	79µM*	1.8µM*
CCOc1ccccc1NC(=O)CSc1nnc(CC)c(CC)n1	7%	23%	x	2%	6%[59 µM]
O=C(O)C1Cc2c([nH]c3ccccc23)C(c2ccc3c(c2)OCO3)N1 (stereo unspecified)	-29%	5%	0%	u	35µM*
O=C(c1ccc(NS(=O)(=O)c2ccc(Cl)cc2)cc1)N1CCOCC1	1%	29%	x	-7%	12%
COc1cc(C2c3sc(=O)[nH]c3SC3C4CCC(C4)C23)ccc1O (stereo unspecified)	u	u	-12%	u	13µM*
OC(c1nc2ccccc2[nH]1)C(O)c1nc2ccccc2[nH]1 (stereo unspecified)	-29%	55%	5%[2.29 µM]	-17%	-4%[0.501 µM]
O=C(/C=C/c1ccccc1[N+](=O)[O-])c1ccccc1Br	32µM*	u	-5%[11.4 µM]	56µM*	40µM*
COc1ccc(/C=N/NC(=O)c2cnccn2)c(OC)c1OC	-11%	30%	-1%	-12%	u
COc1ccccc1/C(C)=N/NC(=O)c1nnn(-c2nonc2N)c1C(C)C	-5%	15%	x	20µM*	16%
Cn1c(-c2ccc(Br)o2)nc2ccccc21	-34%	20%	-3%	-15%	-10%[59 µM]
COc1ccc(NC(=O)c2c(NC(=O)C(F)(F)F)sc3c2CCCCC3)cc1	-37%	-7%	x	-34%	u
CCO/C=C1/C(=O)N(Cc2ccccc2)C(=O)c2ccccc21	-3%	47%	-2%	-24%	14µM*
Nc1c(C(=O)N/N=C/c2ccc(F)cc2)oc2nc(-c3ccccc3)cc(-c3ccco3)c12	-22%	13%	-18%	-32%	28µM*
NC(=O)c1ccc(SCC(=O)OCC(=O)N2CCN(C(=O)c3ccco3)CC2)c([N+](=O)[O-])c1	-9%	6%	u	-18%	56µM*
CCCCn1c(SCC(=O)OCC)nc2c1c(=O)[nH]c(=O)n2C	8%	-10%	8%	-18%	10µM*
O=C1c2ccccc2C(=O)N1c1ccc(S(=O)(=O)N2CCOCC2)cc1	x	29%	x	-4%	x
CC(C)(C)n1nnnc1C(c1ccncc1)N1CCN(c2ccc(O)cc2)CC1 (stereo unspecified)	-10%	u	x	45µM*	u
O=c1[nH]c2ccc(NCc3ccc(-c4ccccc4F)o3)cc2[nH]1	-10%	28%	x	-16%	-25%[59 µM]
COc1ccc(-n2c(SCC(=O)Nc3ccccc3OC)nc(O)c(Cc3ccccc3)c2=O)cc1	-2%	24%	x	-21%	x
COCCCNC(=O)CCCOc1ccccc1	u	27%	-9%	2%	-48%[59 µM]
CCn1cc([N+](=O)[O-])c(C(=O)N2N=C(c3ccc(Cl)c(Cl)c3)CC2c2ccccc2O)n1 (stereo unspecified)	u	-8%	0%	u	u
CCc1nc(SCC(=O)N2CCN(C(=O)c3ccco3)CC2)c2c3c(sc2n1)CCCC3	-11%	-21%	-6%	u	50µM*
CCN(C[C@H]1N[C@@](CC)(C(=O)OC)[C@H]2C(=O)N(C)C(=O)[C@@H]12)C(=O)COC	x	6%	5%	-36%	x
Nc1nonc1C(=O)N/N=C/c1ccc(Br)o1	-4%	39%	15%	3%	-3%
CCS(=O)(=O)c1ccc2oc(Nc3cc(Cl)ccc3OC)nc2c1	5%	31%	x	7%	35µM*
